# From PubChem BioAssay
# KCNQ2 block – blocks the rat KCNQ2 potassium channel; O88943; CHO-K1 KCNQ2, FluxOR thallium flux, 20 min; stronger effect = lower value; B-score at 10 µM; 310,000 tested, 1.1% active;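 active = fluorescence ratio B-score at most minus 3 library SDs, with starting brightness B-score within 2 library SDs, cut at about -5.5 in these data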
# KCNQ2 pot – enhances the rat KCNQ2 potassium channel | CHO-K1 KCNQ2, FluxOR thallium flux fluorescence; stronger effect = higher value | B-score at 10 µM | 310,000 tested, 0.54% active;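 active = fluorescence ratio B-score at least 3 SD of library B-scores, with initial fluorescence B-score within 3 of them, cut at about 5.3 in these data; same plate scores as AID 2156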;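 note: B-score of peak minus minimum over baseline fluorescence ratio after K+ and Tl+ stimulus; positive B-score means potentiation of KCNQ2 with more thallium influx and brighter signal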
# Kir21 conf inh – confirmation of mouse Kir2.1 potassium channel inhibitors | shares compounds with KCNQ2 pot | Kir2.1-expressing cells, FluxOR thallium flux fluorescence; stronger effect = lower value | Tl flux remaining, % of negative control (stronger effect = lower value), % at 10 µM | 2,300 tested, 41% active;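 active = Primary-screen hit whose thallium flux fell at least 3 control SD below untreated wells in both duplicates, with normal baseline fluorescence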
# Target sequence (P35561 whole entry, looked up): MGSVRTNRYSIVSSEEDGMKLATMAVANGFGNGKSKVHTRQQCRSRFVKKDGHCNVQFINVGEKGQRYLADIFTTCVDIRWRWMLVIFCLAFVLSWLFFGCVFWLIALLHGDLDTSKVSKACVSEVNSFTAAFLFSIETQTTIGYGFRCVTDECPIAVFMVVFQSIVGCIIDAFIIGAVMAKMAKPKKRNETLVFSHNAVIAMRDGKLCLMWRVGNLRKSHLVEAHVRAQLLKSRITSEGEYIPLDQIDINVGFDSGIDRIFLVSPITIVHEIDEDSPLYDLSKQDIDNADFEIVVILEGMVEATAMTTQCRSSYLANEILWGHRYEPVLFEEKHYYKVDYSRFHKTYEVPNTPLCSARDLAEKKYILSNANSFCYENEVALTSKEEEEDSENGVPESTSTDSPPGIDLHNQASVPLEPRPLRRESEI
# HEK293 Tl flux – alters thallium flux in parental HEK293 cells, Kir2.1 counter-screen; FluxOR thallium flux fluorescence; 0% = unstimulated blank wells; FluxOR signal as % of negative control (100 = no effect), % at 10 µM; shares compounds with KCNQ2 pot; 2,300 tested, 19% active;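 active = dye signal at least 3 control SD above or below untreated wells in both duplicates, raw fluorescence within 3, either direction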;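 note: percent is based on the flux ratio of peak minus minimum fluorescence over baseline F0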
# CHO-K1 Tl ctr – alters thallium flux in parental CHO-K1 cells, KCNQ2 counter-screen; shares compounds with KCNQ2 pot; FluxOR thallium flux fluorescence; zero = vehicle mean+3SD, 100% = vehicle-minus-blank window; activity increase over 3SD of controls, % at 10 µM; 1,200 tested, 43% active;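 active = signal rise of at least 3 SD above the untreated control mean, in both duplicate wells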;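 note: counter screen of KCNQ2 potentiator hits so any rise reflects channel-independent effects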
# KCNQ1 sel pot – selectivity of KCNQ2 potentiators: effect on human KCNQ1 | AID 2283 | shares compounds with KCNQ2 pot | activation over 3SD threshold, % at 10 µM | CHO KCNQ1 stable, FluxOR thallium flux fluorescence; beyond 3SD, as % of vehicle-control signal | 1,200 tested, 28% active;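 active = fluorescence ratio rise of at least 3 SD of vehicle wells above their mean, in both replicate wells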
# KCNQ2 pot confirm – rat KCNQ2 channel potentiator confirmation; shares compounds with KCNQ2 pot; CHO-KCNQ2 cells, FluxOR thallium flux fluorescence; potentiation, less the hit threshold, % at 10 µM; 1,200 tested, 68% active;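 active = fluorescence ratio rising 3 SD or more over the vehicle control mean in both replicates, plus primary screen hit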;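 note: peak minus minimum thallium fluorescence divided by baseline after K/Tl stimulus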
# Kir2-1 sel – mouse Kir2.1 off-target activity of KCNQ2 potentiators. shares compounds with KCNQ2 pot. HEK293 Kir2.1, FluxOR thallium flux fluorescence. activity over 3SD threshold, % at 10 µM. 1,200 tested, 2% active;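 active = fluorescence ratio rise of at least 3 SD above the vehicle-control mean, seen in both replicates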
# KCNQ2 W236L pot – KCNQ2 potentiators acting on retigabine-insensitive rat KCNQ2 W236L mutant | 940 tested, 10% active | CHO KCNQ2-W236L, automated patch clamp current | shares compounds with KCNQ2 pot | current increase over 3SD of negative controls (%), stronger effect = higher value, % at 25 µM;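 active = current increase at least 3 SD of the untreated controls above them in both duplicate recordings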
# Numbers stand for hits; - = inactive; . = no result given. The list is not random: actives were taken first. Their share in the collection is about 1.6%.
SMILES,KCNQ2 block,KCNQ2 pot,Kir21 conf inh,HEK293 Tl flux,others
CCS(=O)(=O)N1Cc2ccccc2CC1C(=O)NCCc1ccccc1 (centres undefined),-,-,.,.,
COc1ccc(CCNC(=O)c2cc(-c3ccc(Cl)c(Cl)c3)oc2C)cc1,-,.,.,.,
CC(c1nnnn1C(C)(C)C)N(Cc1cccnc1)Cc1ccccc1Cl (centres undefined),-,.,.,.,
CC(C)(C)c1ccc(CS(=O)CC(O)CO)cc1 (centres undefined),-,-,.,.,
Cc1ccc(C(=O)O)cc1N1C(=O)c2cccc3c([N+](=O)[O-])ccc(c23)C1=O,-,.,.,.,
COc1cccc(NC(=O)NCCCSC2CCCCC2)c1,-,6.5,-,-,CHO-K1 Tl ctr=-;KCNQ1 sel pot=-;KCNQ2 pot confirm=13;Kir2-1 sel=-;KCNQ2 W236L pot=-
Cc1cc(-c2ccc(S(=O)(=O)N3CCCCC3)s2)on1,-,.,.,.,
O=C(Nc1sc2c(c1C(=O)O)CCCC2)c1ccc(Cl)cc1,-,7.88,-,-,CHO-K1 Tl ctr=-;KCNQ1 sel pot=-;KCNQ2 pot confirm=-;Kir2-1 sel=-
CCOC(=O)C(NC(=O)c1ccccc1Cl)(Nc1ccc(C)c(C)c1)C(F)(F)F (centres undefined),-,.,.,.,
CCOc1ccc(C(C)=O)cc1CSC(=N)N,-,-,.,.,
COC(=O)C1=C(C(=O)OC)[C@@H]2Nc3ccccc3[C@@]23C[C@@H](C(=O)OC)N(C(=O)C2CCC2)C3=N1,-,-,.,.,
CCN1C(=O)N[C@@H](c2cccc(F)c2)C(C(=O)OC)=C1C,-,-,.,.,
O=C(COc1ccc(Br)cc1)N1CCOCC1,-,.,.,.,
COc1ccc(-c2nc(SC(CC(=O)NCCN3CCOCC3)c3cccs3)n[nH]2)cc1 (centres undefined),-,-,.,.,
Cc1c(C(=O)Nc2ccccc2F)sc2ncn(CC(=O)N3CCCCC3)c(=O)c12,-,.,.,.,
COc1ccc(Nc2nc(N3CCCC3)c3ccccc3n2)cc1,-,-,21.0%,-,
CSc1ccccc1C(=O)NCc1ccc(C)cc1,-,-,.,.,
S=C(NCC1CCCO1)N1CCN(c2nc(-c3ccc(Cl)cc3)cs2)CC1 (centres undefined),-,.,-,-,
CCn1c(/C=C/c2ccccc2)nc2ccccc21,-,.,.,.,
C/C(=N\NC(=O)C1COc2ccccc2O1)c1ccc(N2CCOCC2)cc1 (centres undefined),-,9.2,-,-,CHO-K1 Tl ctr=26;KCNQ1 sel pot=-;KCNQ2 pot confirm=-;Kir2-1 sel=-
O=C(C[n+]1ccc(C(=O)NCCCO)cc1)c1cccc(Br)c1,-,-,.,.,
Cc1ccc(NC(=O)CCc2ccc(C)o2)c(Br)c1,-,-,.,.,
S=c1nc(-c2ccc(Br)cc2)[nH]c2ccccc12,-,26,-,452%,CHO-K1 Tl ctr=-;KCNQ1 sel pot=-;KCNQ2 pot confirm=40;Kir2-1 sel=-;KCNQ2 W236L pot=-
COc1ccccc1CNC(=O)COC(=O)c1cccc(S(=O)(=O)N2CCCCC2)c1,-,.,.,.,
COc1ccc(NC(=O)CSCC(=O)Nc2ccccc2N2CCCC2)cc1,-,-,.,.,
SMILES,KCNQ2 block,KCNQ2 pot,Kir21 conf inh,HEK293 Tl flux,others
CC(C)(C)n1nc2c(c1NC(=O)Cc1ccc(F)cc1)CSC2,-,14,-,-,CHO-K1 Tl ctr=1.6;KCNQ1 sel pot=-;KCNQ2 pot confirm=84;Kir2-1 sel=-;KCNQ2 W236L pot=-
O=[N+]([O-])c1cccc(S(=O)(=O)Nc2nc3ccccc3nc2Nc2cccc(S(=O)(=O)N3CCCCC3)c2)c1,-,8.2,-,-,CHO-K1 Tl ctr=-;KCNQ1 sel pot=17;KCNQ2 pot confirm=-;Kir2-1 sel=-
Oc1ccccc1CNc1cccc2cccnc12,-,.,.,.,
O=S(=O)(c1ccc(Cl)s1)N1CCN(CCc2ccccc2)CC1,-,-,.,.,
Cc1ccc(NC(=O)CC(O)(C(F)(F)F)C(F)(F)F)c(Br)c1,-,8.74,-,-,CHO-K1 Tl ctr=54.3;KCNQ1 sel pot=53.9;KCNQ2 pot confirm=31.2;Kir2-1 sel=-;KCNQ2 W236L pot=-
CNCc1ccccc1Sc1ccc(O)c(O)c1,-,.,39.0%,-,
Cc1nnc(C)n1/N=C/c1cc(Br)cc(Br)c1O,-,10.9,-,-,CHO-K1 Tl ctr=-;KCNQ1 sel pot=41.3;KCNQ2 pot confirm=17.1;Kir2-1 sel=-;KCNQ2 W236L pot=-
CCCCn1c(N)c(N(CCOC)C(=O)CSc2n[nH]c(-c3ccc(OC)cc3)n2)c(=O)[nH]c1=O,-,.,.,.,
CC(C)OCCCNC(=O)CN1C(=O)CSc2ccc(S(=O)(=O)N3CCCCC3)cc21,-,.,.,.,
CC(=O)n1cc(C(C[N+](=O)[O-])SCCN)c2ccccc21 (centres undefined),-7.3,-,50%,76%,
CCCCn1nnc(NC(=O)CC23CC4CC(CC(C4)C2)C3)n1,-,19.7,-,-,CHO-K1 Tl ctr=10.1;KCNQ1 sel pot=-;KCNQ2 pot confirm=59.1;Kir2-1 sel=-;KCNQ2 W236L pot=-
CC1CCN(S(=O)(=O)N2CCC(C(=O)NCc3cccnc3)CC2)CC1,-,.,.,.,
Cc1cc2[nH]c(=O)c(=O)[nH]c2cc1S(=O)(=O)N1CCC(C)CC1,-,-,.,.,
O=C(Nc1ccccc1)C(=O)Nc1ccc2c(c1)N(C(=O)C1CC1)CCC2,-,.,.,.,
CC1CCCCC1NC(=S)NC(=O)c1cccs1 (centres undefined),-,8.4,-,188%,CHO-K1 Tl ctr=44;KCNQ1 sel pot=23;KCNQ2 pot confirm=15;Kir2-1 sel=-;KCNQ2 W236L pot=-
COc1ccc(CCC(=O)NNC(=O)c2cc(Cl)ccc2OC)cc1,-,.,.,.,
O/N=C(\c1ccc(Cl)cc1Cl)c1ncc(C(F)(F)F)cc1Cl,-,.,.,.,
O=C(O)CCCC(=O)N1CC(=O)Nc2ccccc21,-,-,.,.,
COc1cc(/C=N/NC(=O)c2ccncc2)ccc1OC(=O)c1cc(OC)c(OC)c(OC)c1,-,.,.,.,
Cn1c(CSCc2ccc(Cl)cc2)n[nH]c1=S,-,.,.,.,
CCNc1oc(-c2cccc3ccccc23)nc1C#N,-,.,.,.,
COc1ccc(NC(=O)C(=O)NNC(=O)c2cccs2)cc1,-,-,.,.,
CC(=O)N1c2ccc(N=Cc3cc(Br)cc(Br)c3O)cc2CC1C (centres undefined),-,12,-,-,CHO-K1 Tl ctr=-;KCNQ1 sel pot=43;KCNQ2 pot confirm=14;Kir2-1 sel=-;KCNQ2 W236L pot=-
COc1cccc(CNc2cc(CSc3ccc(Cl)cc3)nc(C)n2)c1,-,.,54%,-,
O=C(C1CC(=O)N(c2ccccc2)C1)N1CCN(c2ccc(F)cc2)CC1 (centres undefined),-,.,.,.,
SMILES,KCNQ2 block,KCNQ2 pot,Kir21 conf inh,HEK293 Tl flux,others
COc1ccc(S(=O)(=O)NNC(=O)C23CC4CC(CC(C4)C2)C3)cc1,-,.,.,.,
CCCCc1ccc(/C(C)=N/NC(=O)C2CCCC2)cc1,-,.,.,.,
CCOC(=O)C1=C(c2ccccc2)NC(=O)NC1c1cc(Cl)c(O)c(OC)c1 (centres undefined),-,.,.,.,
COc1ccc(/C(N)=N/OC(=O)Cc2ccc(OC)c(OC)c2)cc1,-,-,.,.,
Cc1cccc(CSc2nnc(CCNC(=O)OC(C)(C)C)o2)c1,-,.,33%,-,
Cc1oc2cc3oc(=O)c(CCC(=O)N[C@H](C(=O)O)C(C)C)c(C)c3cc2c1C,-,-,.,.,
